According to PubChem BioAssay (EPA / NIEHS):
Calls of active or inactive are those of the source. The calls were made as follows, unless noted: active = hit-call score of the fitted dose curve at least 0.9, where 1 is the maximum; inactive = score below 0.9.

What was measured:
[1] = read-out: Protein phosphatase 2A (PPP2R4), PTPA (gene 5524); experiment: LTEA_HepaRG_PPP2R4: Life Technologies and Expression Analysis (LTEA) Assay for Protein phosphatase 2A (PPP2R4) using HepaRG (AID 2283522); conditions: mRNA level, 48 h; actives raise or lower the signal
Summary of the method: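 Using HepaRG cultures maintained in 0.5% DMSO, chemicals are tested 48 h at up to 100 uM in duplicate. Induction or suppression of PPP2R4 mRNA, measured by qRT-PCR, is fitted bidirectionally against the vehicle baseline.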

[2] = read-out: Phosphatase and tensin (PTEN), PTEN (gene 5728); experiment: LTEA_HepaRG_PTEN: Life Technologies and Expression Analysis (LTEA) Assay for Phosphatase and tensin (PTEN) using HepaRG (AID 2283523); conditions: mRNA level, 48 h; actives raise or lower the signal
Summary of the method: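 HepaRG, 48 h exposure, 8-pt half-log series from 100 uM top, 0.5% DMSO vehicle, duplicates. Readout: Fluidigm qRT-PCR of PTEN transcript; housekeeping normalization (ACTB, GAPDH, POLR2A). Gain or loss fitted relative to DMSO baseline.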

[3] = read-out: solute carrier (SLC22A1), SLC22A1 (gene 6580); experiment: LTEA_HepaRG_SLC22A1: Life Technologies and Expression Analysis (LTEA) Assay for solute carrier (SLC22A1) using HepaRG (AID 2283524); conditions: mRNA level, 48 h; actives raise or lower the signal;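 as to AC50: differentiated human HepaRG liver cells in serum-free induction medium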
Summary of the method: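 qRT-PCR readout (TaqMan, Fluidigm arrays) of SLC22A1 transcript, normalized to three housekeeping genes; bidirectional curve fit relative to 0.5% DMSO vehicle. Differentiated human HepaRG cells, 48 h chemical exposure, top concentration 100 uM, half-log steps, eight points.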

[4] = read-out: Pyruvate Dehydrogenase Kinase 4 (PDK4), PDK4 (gene 5166); experiment: LTEA_HepaRG_PDK4: Life Technologies and Expression Analysis (LTEA) Assay for Pyruvate Dehydrogenase Kinase 4 (PDK4) using HepaRG (AID 2283525); conditions: mRNA level, 48 h; actives raise or lower the signal
Summary of the method: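 HepaRG (human liver line), 48 h chemical exposure, 8-pt half-log CRC top 100 uM, 0.5% DMSO vehicle, duplicates. Readout: TaqMan qRT-PCR of PDK4 mRNA, housekeeping-normalized; gain/loss fit relative to DMSO baseline.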

[5] = read-out: NAD(P)H dehydrogenase [quinone] 1 (NQO1), NQO1 (gene 1728); experiment: LTEA_HepaRG_NQO1: Life Technologies and Expression Analysis (LTEA) Assay for NAD(P)H dehydrogenase [quinone] 1 (NQO1) using HepaRG (AID 2283526); conditions: mRNA level, 48 h; actives raise or lower the signal
Summary of the method: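 In this assay, gene expression is read by qRT-PCR after 48 h exposure of HepaRG cells to eight concentrations (max 100 uM, half-log) in 0.5% DMSO. Each chemical runs in duplicate, and activity is scored relative to vehicle.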

[6] = read-out: succinate dehydrogenase complex iron sulfur subunit B (SDHB), SDHB (gene 6390); experiment: LTEA_HepaRG_SDHB: Life Technologies and Expression Analysis (LTEA) Assay for succinate dehydrogenase complex iron sulfur subunit B (SDHB) using HepaRG (AID 2283528); conditions: mRNA level, 48 h; actives raise or lower the signal
Summary of the method: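 Readout is SDHB transcript level by qRT-PCR, normalised to three housekeeping genes and fitted bidirectionally against 0.5% DMSO vehicle. Human HepaRG cells were treated for 48 h at up to 100 uM.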

[7] = read-out: Signal transducer and activator of transcription 3 (Homo sapiens) (UniProt P40763); experiment: LTEA_HepaRG_STAT3: Life Technologies and Expression Analysis (LTEA) Assay for Signal transducer and activator of transcription (STAT3) using HepaRG (AID 2283529); conditions: mRNA level, 48 h; actives raise or lower the signal
Summary of the method: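 HepaRG, 48 h exposure, 8-pt half-log series (top 100 uM), 0.5% DMSO vehicle, duplicates. Readout: STAT3 transcript by Fluidigm qRT-PCR, housekeeping-normalized; bidirectional fit vs DMSO baseline.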

[8] = read-out: solute carrier (SLCO1B1), SLCO1B1 (gene 10599); experiment: LTEA_HepaRG_SLCO1B1: Life Technologies and Expression Analysis (LTEA) Assay for solute carrier (SLCO1B1) using HepaRG (AID 2283530); conditions: mRNA level, 48 h; actives raise or lower the signal
Summary of the method: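 Human HepaRG cultures treated for 48 h with an eight-concentration half-log series topping at 100 uM; SLCO1B1 measured by qRT-PCR and fitted bidirectionally relative to DMSO.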

[9] = read-out: sulfotransferase 2A1 (SULT2A1), SULT2A1 (gene 6822); experiment: LTEA_HepaRG_SULT2A1: Life Technologies and Expression Analysis (LTEA) Assay for sulfotransferase 2A1 (SULT2A1) using HepaRG (AID 2283531); conditions: mRNA level, 48 h; actives raise or lower the signal
Summary of the method: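 Gene-expression endpoint in a human liver cell line: SULT2A1 mRNA change after 48 h chemical treatment, curves fitted in both directions relative to 0.5% DMSO vehicle. Concentrations spanned eight half-log steps from 100 uM.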

[10] = read-out: Transforming Growth Factor (TGFA), TGFA (gene 7039); experiment: LTEA_HepaRG_TGFA: Life Technologies and Expression Analysis (LTEA) Assay for Transforming Growth Factor (TGFA) using HepaRG (AID 2283532); conditions: mRNA level, 48 h; actives raise or lower the signal
Summary of the method: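 qRT-PCR read-out of TGFA transcript, normalized to three housekeeping genes, fitted bidirectionally against 0.5% DMSO baseline. Human HepaRG cultures received chemicals for 48 h at eight half-log concentrations, top 100 uM.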

[11] = read-out: Transforming Growth Factor (TGFB1), TGFB1 (gene 7040); experiment: LTEA_HepaRG_TGFB1: Life Technologies and Expression Analysis (LTEA) Assay for Transforming Growth Factor (TGFB1) Transporter using HepaRG (AID 2283533); conditions: mRNA level, 48 h; actives raise or lower the signal
Summary of the method: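 Eight-point concentration-response (max 100 uM, half-log) in HepaRG under serum-free induction conditions, 48 h. TGFB1 mRNA by qRT-PCR, housekeeping-normalized.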

[12] = read-out: TIMP1, TIMP1 (gene 7076); experiment: LTEA_HepaRG_TIMP1: Life Technologies and Expression Analysis (LTEA) Assay for TIMP1 using HepaRG (AID 2283534); conditions: mRNA level, 48 h; actives raise or lower the signal
Summary of the method: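 TIMP1 induction or repression in HepaRG cells after 48 h chemical exposure (eight concentrations, highest 100 uM), assessed by normalized qRT-PCR with bidirectional fitting to DMSO controls.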

[13] = read-out: Tumor necrosis factor receptor 1 (TNFRSF1A), TNFRSF1A (gene 7132); experiment: LTEA_HepaRG_TNFRSF1A: Life Technologies and Expression Analysis (LTEA) Assay for Tumor necrosis factor receptor 1 (TNFRSF1A) using HepaRG (AID 2283535); conditions: mRNA level, 48 h; actives raise or lower the signal
Summary of the method: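 Assay uses 48 h chemical treatment of differentiated HepaRG monolayers, tested in duplicate at eight concentrations from 100 uM downward in 0.5% DMSO. mRNA is normalized to ACTB, GAPDH and POLR2A, with induction or suppression fitted relative to vehicle.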

[14] = read-out: Thyroid Hormone Responsive (THRSP), THRSP (gene 7069); experiment: LTEA_HepaRG_THRSP: Life Technologies and Expression Analysis (LTEA) Assay for Thyroid Hormone Responsive (THRSP) using HepaRG (AID 2283536); conditions: mRNA level, 48 h; actives raise or lower the signal
Summary of the method: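 qRT-PCR read-out (Fluidigm TaqMan), housekeeping-normalized (ACTB/GAPDH/POLR2A). HepaRG, 48 h chemical exposure, 8-pt half-log series from 100 uM in 0.5% DMSO, duplicates. Bidirectional curve fit vs 0.5% DMSO baseline.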

[15] = read-out: Cellular tumor antigen p53 (Homo sapiens) (UniProt P04637); experiment: LTEA_HepaRG_TP53: Life Technologies and Expression Analysis (LTEA) Assay for Tumor Protein P53 (TP53) using HepaRG (AID 2283537); conditions: mRNA level, 48 h; actives raise or lower the signal
Summary of the method: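 Read-out is TP53 transcript level by microfluidic qRT-PCR, normalised to three housekeeping genes and fitted bidirectionally against DMSO. Human HepaRG cells received compounds for 48 h, highest concentration 100 uM.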

[16] = read-out: UDP glucuronosyltransferase (UGT1A1), UGT1A1 (gene 54658); experiment: LTEA_HepaRG_UGT1A1: Life Technologies and Expression Analysis (LTEA) Assay for UDP glucuronosyltransferase (UGT1A1) using HepaRG (AID 2283538); conditions: mRNA level, 48 h; actives raise or lower the signal
Summary of the method: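 mRNA induction or loss of UGT1A1, by TaqMan qRT-PCR, in duplicate HepaRG wells after 48 h exposure to half-log dilutions topping at 100 uM; DMSO (0.5%) served as baseline.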

[17] = read-out: UDP glucuronosyltransferase (UGT1A6), UGT1A6 (gene 54578); experiment: LTEA_HepaRG_UGT1A6: Life Technologies and Expression Analysis (LTEA) Assay for UDP glucuronosyltransferase (UGT1A6) using HepaRG (AID 2283539); conditions: mRNA level, 48 h; actives raise or lower the signal
Summary of the method: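 Measures mRNA change in HepaRG hepatic cells exposed 48 h to chemicals (eight-point, maximum 100 uM, 0.5% DMSO vehicle) in serum-free induction medium. Expression normalized to endogenous controls; DMSO served as negative control and baseline.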

[18] = read-out: X-box binding protein 1 (XBP1), XBP1 (gene 7494); experiment: LTEA_HepaRG_XBP1: Life Technologies and Expression Analysis (LTEA) Assay for X-box binding protein 1 (XBP1) using HepaRG (AID 2283540); conditions: mRNA level, 48 h; actives raise or lower the signal
Summary of the method: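 Eight concentrations (half-log, highest 100 uM, 0.5% DMSO) tested in duplicate on HepaRG cells over 48 h in serum-free induction medium; qRT-PCR of XBP1 normalised to ACTB, GAPDH, POLR2A.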

[19] = LTEA_HepaRG_LDH_cytotoxicity: Cytotoxicity Assessment in the Life Technologies and Expression Analysis (LTEA) Assay (AID 2283563; active = hit-call score of the fitted dose curve at least 0.9, where 1 is the maximum;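 as to AC50: LDH activity released into spent culture medium as a marker of cell death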)
Summary of the method: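 Spent-medium LDH after 48 h chemical exposure of HepaRG cells in serum-free induction medium; eight concentrations, half-log dilutions from 100 uM, duplicate wells, fitted upward relative to 0.5% DMSO.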

[20] = read-out: Nuclear factor erythroid 2-related factor 2 (Homo sapiens) (UniProt Q16236); experiment: LTEA_HepaRG_NFE2L2: Life Technologies and Expression Analysis (LTEA) Assay for Nuclear factor erythroid 2-related factor 2 (NFE2L2) Transcription Factor using HepaRG (AID 2283527); conditions: mRNA level, 48 h; actives raise or lower the signal
Summary of the method: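 HepaRG, 48 h dosing, 8-pt half-log series from 100 uM in 0.5% DMSO, duplicates. Read-out: NFE2L2 mRNA by qRT-PCR (ACTB/GAPDH/POLR2A normalization). Bidirectional curve fit vs DMSO baseline.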

Measured: AC50

Sequence of Cellular tumor antigen p53 (Homo sapiens) (P04637 whole entry, looked up): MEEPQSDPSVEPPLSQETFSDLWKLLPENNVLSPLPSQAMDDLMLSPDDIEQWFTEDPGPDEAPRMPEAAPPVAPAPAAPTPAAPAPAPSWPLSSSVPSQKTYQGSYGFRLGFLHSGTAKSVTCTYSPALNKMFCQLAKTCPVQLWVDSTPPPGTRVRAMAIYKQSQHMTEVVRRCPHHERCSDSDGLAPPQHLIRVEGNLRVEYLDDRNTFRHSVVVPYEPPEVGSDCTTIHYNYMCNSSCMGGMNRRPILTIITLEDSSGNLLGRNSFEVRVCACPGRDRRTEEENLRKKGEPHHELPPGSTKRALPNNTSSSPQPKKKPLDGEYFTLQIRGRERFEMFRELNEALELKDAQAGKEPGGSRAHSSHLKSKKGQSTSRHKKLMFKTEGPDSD
Sequence of Signal transducer and activator of transcription 3 (Homo sapiens) (P40763 whole entry, looked up): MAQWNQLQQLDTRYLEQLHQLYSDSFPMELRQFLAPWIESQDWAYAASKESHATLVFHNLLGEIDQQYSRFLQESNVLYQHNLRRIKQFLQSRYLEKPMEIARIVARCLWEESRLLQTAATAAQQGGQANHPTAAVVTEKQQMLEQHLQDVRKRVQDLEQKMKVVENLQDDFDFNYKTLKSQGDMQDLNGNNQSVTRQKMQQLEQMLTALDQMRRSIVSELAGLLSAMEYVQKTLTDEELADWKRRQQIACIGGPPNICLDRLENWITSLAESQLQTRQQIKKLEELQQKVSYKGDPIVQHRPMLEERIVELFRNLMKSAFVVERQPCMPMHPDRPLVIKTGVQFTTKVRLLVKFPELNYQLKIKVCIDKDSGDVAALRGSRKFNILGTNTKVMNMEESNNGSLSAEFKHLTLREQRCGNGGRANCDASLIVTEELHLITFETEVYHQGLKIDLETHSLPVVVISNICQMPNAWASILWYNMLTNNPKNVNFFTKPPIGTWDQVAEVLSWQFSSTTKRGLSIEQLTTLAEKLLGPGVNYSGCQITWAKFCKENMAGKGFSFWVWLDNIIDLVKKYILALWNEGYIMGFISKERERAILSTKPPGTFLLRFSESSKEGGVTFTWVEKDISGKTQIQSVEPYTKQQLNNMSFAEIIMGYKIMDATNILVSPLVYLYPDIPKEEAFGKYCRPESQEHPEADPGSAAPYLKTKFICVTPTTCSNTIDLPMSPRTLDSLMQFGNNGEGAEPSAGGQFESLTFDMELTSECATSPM
Sequence of Nuclear factor erythroid 2-related factor 2 (Homo sapiens) (Q16236 whole entry, looked up): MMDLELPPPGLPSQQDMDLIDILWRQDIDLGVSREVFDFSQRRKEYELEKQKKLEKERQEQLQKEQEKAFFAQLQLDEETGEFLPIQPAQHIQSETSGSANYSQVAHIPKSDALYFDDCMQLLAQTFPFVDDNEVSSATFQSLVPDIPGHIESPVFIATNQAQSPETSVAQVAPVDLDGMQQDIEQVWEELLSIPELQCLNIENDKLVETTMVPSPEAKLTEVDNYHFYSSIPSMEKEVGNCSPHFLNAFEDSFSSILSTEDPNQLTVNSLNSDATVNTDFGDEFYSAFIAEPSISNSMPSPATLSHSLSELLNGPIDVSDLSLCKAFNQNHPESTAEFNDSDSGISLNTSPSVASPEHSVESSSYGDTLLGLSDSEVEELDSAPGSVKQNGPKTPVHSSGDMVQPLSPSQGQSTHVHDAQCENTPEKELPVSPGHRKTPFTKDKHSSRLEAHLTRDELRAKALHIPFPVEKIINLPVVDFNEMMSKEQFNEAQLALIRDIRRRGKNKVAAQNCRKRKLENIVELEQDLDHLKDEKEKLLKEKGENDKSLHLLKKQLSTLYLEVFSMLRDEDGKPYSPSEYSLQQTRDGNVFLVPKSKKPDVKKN

ClC1=C(Cl)[C@]2(Cl)[C@H]3[C@H]([C@@H]4C=C[C@H]3C4)[C@@]1(Cl)C2(Cl)Cl
active: [3] 9.92 µM | [14] 30.8 µM | [16] 6.68 µM
not listed: [20]
inactive: all other assays above

CCCCC(CC)COC(=O)c1ccc(C(=O)OCC(CC)CCCC)c(C(=O)OCC(CC)CCCC)c1 (stereo unspecified)
not listed: [17]
inactive: all other assays above

CC(C)N(Cc1ccccc1)C(=O)C(C)(C)C
active: [16] 6.96 µM
not listed: [17] | [18]
inactive: all other assays above

CCCCCCCCOC(=O)c1ccc(C(=O)OCCCCCCCC)c(C(=O)OCCCCCCCC)c1
not listed: [8]
inactive: all other assays above

Cc1cc(N=Nc2ccccc2C)ccc1N
inactive: [5] | [6] | [7] | [12] | [13]
active: [1] 2.35 µM | [2] 4.12 µM | [3] 4.83 µM | [4] 2.39 µM | [20] 9.92 µM | [8] 3.57 µM | [9] 12.8 µM | [10] 12.6 µM | [11] 2.72 µM | [14] 1.41 µM | [15] 1.97 µM | [16] 85.9 µM | [18] 4 µM | [19] 5.21 µM

CC(C)COC(=O)c1ccccc1C(=O)OCC(C)C
not listed: [15]
inactive: all other assays above

c1ccc(C2CO2)cc1 (stereo unspecified)
not listed: [12] | [17]
inactive: all other assays above
